Laboratory results reported in PubChem BioAssay AID624414 (National Center for Advancing Translational Sciences (NCATS), 2012).
In all, about 410,000 compounds went through this assay and about 480 (0.12%) were called active. No stated cut-off is given here; in the data, active means activation above about 50%; inconclusive means mostly about 30% to 49%; inactive means weaker than that. For the sample, actives were picked, then their nearest neighbours and some compounds at random.

molecular target: Mucolipin-1 (Homo sapiens) (UniProt Q9GZU1); experiment: qHTS for Agonists of the Human Mucolipin Transient Receptor Potential 1 (TRPML1); conditions: TRPML1-expressing cells, Ca2+ dye fluorescence, FDSS; stronger effect = higher value; further: 0% is about no effect
Description: Mutations of human Mucolipin transient receptor potential 1 (TRPML1) cause type IV mucolipidosis (ML4), a devastating neurodegenerative disease in young children. […] Currently, there is no treatment for ML4. […] Under physiological conditions, TRPMLs regulate membrane trafficking by transducing information about PI(3,5)P2 levels into changes in juxtaorganellar Ca2+, thereby triggering membrane fusion/fission events in the late endocytic pathways (endolysosomal trafficking). In addition, TRPML1 mediates release of Fe2+ from late endosomes and lysosomes, which is essential for cellular iron metabolism. Thus, impaired ion (Ca2+ and Fe2+) homeostasis underlies lysosomal dysfunction and ML4 phenotypes. In ML4 cells, the problem is twofold. First, defective Ca2+-dependent membrane trafficking due to TRPML1-deficiency causes accumulation of lipids and other bio-materials in the lysosome. The second strike comes from the lysosomal iron overload (due to impairment of TRPML1's Fe2+ conductivity), which converts the accumulated materials into the nondegradable (resistant to lysosomal degradation) lipofuscin (also called aging pigment) in the lysosome. Lipofuscin accumulation dramatically compromises the functions of lysosomes.
Niemann-Pick type C (NPC) disease is another lysosome storage disease (LSD) with severe neurodegeneration during the childhood. Currently, there is no cure for NPC. […] Thus, TRPML1 is likely to be an essential regulator of lysosome ion homeostasis. We specifically hypothesize that stimulating TRPML1's Fe2+/Ca2+ channel activity in the lysosome using synthetic agonists can alleviate neurodegeneration associated with ML4 or NPC.
To this end, a high throughput screen was developed in a miniaturized format to screen against the Molecular Libraries Small Molecule Repository (MLSMR) to find small molecules that act either as inhibitors or agonist against the TRPML1 channel.
NIH Chemical Genomics Center [NCGC]
NIH Molecular Libraries Probe Centers Network [MLPCN]
Assay Submitter (PI): Haoxing Xu, University of Michigan Ann Arbor
TRPML1-DL cells are dissociated from flasks, counted and, brought up to a density of 500,000 cells per mL of media containing a 1X Tet inducer. Using a Multidrop Combi, 3uL of this cell solution is dispensed to each well of a 1536 TC treated, black, clear bottom hi base plate for a final cell density of 1,500 cells per well. The assay plates are incubated overnight (approximately 16 hours) at 37 degrees C and 5% CO2. Using a Multidrop Combi, 2uL of ABD Ca8 no wash dye plus quencher is added to each well. The assay plates incubate at room temperature in the dark for 45-90 minutes. The assay plate is read on the FDSS using the following protocol: 10 second baseline read, 23nL of compounds and controls are added using 1536 pintool, agonist read for 110 seconds, 1 uL EC80 addition (4uM final 54-4 diluted in media), antagonist read for 110 seconds.

Mucolipin-1 (Homo sapiens), sequence (Q9GZU1 whole entry, looked up, the tested form may be a part): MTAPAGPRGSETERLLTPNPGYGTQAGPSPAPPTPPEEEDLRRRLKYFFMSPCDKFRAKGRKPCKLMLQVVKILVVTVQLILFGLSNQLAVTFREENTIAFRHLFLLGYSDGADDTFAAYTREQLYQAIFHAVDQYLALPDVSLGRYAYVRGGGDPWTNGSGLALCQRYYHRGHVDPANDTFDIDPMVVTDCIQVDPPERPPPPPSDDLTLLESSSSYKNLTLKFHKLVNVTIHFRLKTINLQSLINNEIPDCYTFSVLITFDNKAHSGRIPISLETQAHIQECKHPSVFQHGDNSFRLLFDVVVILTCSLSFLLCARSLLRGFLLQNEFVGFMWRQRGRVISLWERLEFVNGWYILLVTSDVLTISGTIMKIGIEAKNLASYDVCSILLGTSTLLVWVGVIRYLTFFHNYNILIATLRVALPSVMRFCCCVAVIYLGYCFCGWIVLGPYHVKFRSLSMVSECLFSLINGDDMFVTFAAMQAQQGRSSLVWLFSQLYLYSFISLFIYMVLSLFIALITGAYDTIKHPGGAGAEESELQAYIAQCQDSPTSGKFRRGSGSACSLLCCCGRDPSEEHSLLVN

| SMILES | activation |
| --- | --- |
| COc1cc([N+](=O)[O-])ccc1NC(=S)N1CCN(c2ccccn2)CC1 | 0.452% (inactive) |
| CC(C)(C)OC(=O)N1CCC(c2c(C(=O)N3CCN(c4cccc(Cl)c4)CC3)cnn2-c2cccc(Cl)c2)CC1 | 69.8% (active) |
| CCN1CCN(c2ncc3c(n2)CC(c2ccccc2O)CC3=O)CC1 (stereo not given) | -0.182% (inactive) |
| COc1cc2nc(N3CCCN(C)CC3)nc(NC(C)C)c2cc1OC | -0.755% (inactive) |
| Cc1ccc(NC(=O)c2ccc(CN3CC(=O)N4CCCCC4C3=O)cc2)c(Cl)c1 (stereo not given) | 2.76% (inactive) |
| SCc1nc2ccc(Cl)cc2[nH]1 | -0.507% (inactive) |
| CCOc1n[nH]c(-c2ccccc2)n1 | 0% (inactive) |
| C=COC(=O)N1CCN(/[N+]([O-])=N/Oc2ccc([N+](=O)[O-])cc2[N+](=O)[O-])CC1 | 1.19% (inactive) |
| O=C(Nc1ccc2nc(SCC(=O)N3CCCc4ccccc43)sc2c1)c1ccc(Cl)cc1 | 1.16% (inactive) |
| CCOCCCNC(=O)c1ccc2nc(CCc3ccccc3)oc2c1 | 2.82% (inactive) |
| O=C1CC(c2ccccc2)CC2=C1C(c1ccco1)n1nc(C(F)(F)F)nc1N2 (stereo not given) | -1.28% (inactive) |
| O=S(=O)(Nc1cccc2cccnc12)c1cccc2cccnc12 | 0.864% (inactive) |
| CSc1n[nH]c(-c2ccco2)n1 | -0.16% (inactive) |
| CNCCCOc1cc2nc(N3CCCN(C)CC3)nc(NC3CCN(C)CC3)c2cc1OC | -0.513% (inactive) |
| CCOc1cc2[nH]c(=O)n(Cc3ccc(C(=O)NCCN(CC)CC)cc3)c(=O)c2cc1OCC | -0.328% (inactive) |
| Cc1cccc(-n2ncc(C(=O)N3CCN(c4ccc(Cl)cc4)CC3)c2C2CCN(C(=O)OC(C)(C)C)CC2)c1 | 51.3% (active) |
| O=C1c2ccccc2S(=O)(=O)c2cc(N3CCN(c4ccccn4)CC3)ccc21 | -0.448% (inactive) |
| Cc1cc(C)c(/C=C2\C(=O)Nc3ccccc32)[nH]1 | 92% (active) |
| CCOC1=C2CN(S(=O)(=O)c3ccc(C)cc3)[C@H](c3cccs3)C[C@H]2[C@H]2C(=O)N(c3ccccc3)C(=O)[C@H]2C1 | 64.2% (active) |
| CN(C)c1ccc(/C=C/c2c3ccccc3nc3ccccc23)cc1 | 0.354% (inactive) |
| COc1cc2nc(Cl)nc(NC3CC3)c2cc1OC | -0.998% (inactive) |
| Cc1cccc(-c2nnc(SC(C)C(=O)Nc3ccccc3)n2C)c1 (stereo not given) | -0.995% (inactive) |
| NC(=O)Nc1ccc(/C=C/c2ccnc3ccccc23)cc1 | -0.0317% (inactive) |
| COc1ccccc1CNc1nccn(-c2ccc(F)cc2)c1=O | 0.564% (inactive) |
| CCCCC(CCCC)c1ccc(C=Nc2ccc(/C=C/c3ccnc4ccccc34)cc2)cc1 | 5.8% (inactive) |
